PubChem BioAssay (NCI)
Values joined by “and” are separate entries in the source; they are usually repeats but may differ in a detail not shown here. Identical values can stand only once. About 83,000 compounds went through this panel and 20% of them were active in at least one assay; those are over-represented in the sample as a whole.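 A percent growth of 40 corresponds to 60% growth inhibition; 0 means no net growth; -100 means all cells died. Active threshold: below 10.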 Values without a mark were called inactive. Active and inactive are the calls of the source.

What follows are compounds tested on SK-MEL-2 melanoma (assay: NCI-60 one-dose screen, 48 h (100 = growth as untreated, 0 = no growth, -100 = all killed)). Details: 10 µM unless noted.
`OCCN1CCCCCCC1` gave a growth of 112%.
In the case of `O=[N+]([O-])c1cccc(SSc2cccc([N+](=O)[O-])c2)c1`, the growth is reported as 98.5%.
For `COc1ccc(Nc2ccc3ccccc3c2)cc1`, the growth was 67.2%.
In the case of `O=C(CO)C(O)C(O)C(O)C(O)CO` (stereo not given), the growth is reported as 104% and 108%.
Compound `c1ccc(CNCCNCc2ccccc2)cc1` has a growth of 102%.
For `Cc1cc2ccccc2cn1`, the growth was 107%.
With `CCCCCCCCCCNC(=O)CI` the growth was -50.1% (active).
`O=C1OC(c2ccccc2)=N/C1=C\c1ccccc1` gave a growth of 116%.
In the case of `Cc1cc(-c2cc(C)c(O)c(C)c2)cc(C)c1O`, the growth is reported as 73.5%.
With `O=C(O)CCCl` the growth was 123%.
For `O=c1[nH]cnc2c1ncn2C1OC(CO)C(O)C1O` (stereo not given), the growth was 110%.
In the case of `COc1cc(C(O)C2C(=O)OCC2C2(c3ccc4c(c3)OCO4)SCCCS2)cc(OC)c1OC` (stereo not given), the growth is reported as 95.6%.
Work on `CC(=O)NCC(=O)c1ccc([N+](=O)[O-])cc1` yielded a growth of 136%.
With `CC(C)NCC(O)c1ccc(O)c(O)c1` (stereo not given) the growth was 110% and 240%.
Work on `CN1CNC(=O)NC1` yielded a growth of 114%.
`Cc1ccc(S(=O)(=O)c2ccccc2)cc1` was tested, and the growth was 38.6%.
In the case of `O=C(O)/C=C\C(=O)Nc1cccc2ccccc12`, the growth is reported as 88.2% and 130%.
For `N#CC(C#N)N=Nc1cc(Cl)ccc1Cl`, the growth was 85.6%.
For `Brc1ccc(SSc2ccc(Br)cc2)cc1`, the growth was 101%.
For `c1ccc(-c2nc3ccccc3s2)cc1`, the growth was 112%.
`COc1ccc(N/C=C/C2=[N+](C)c3ccccc3C2(C)C)c(OC)c1` gave a growth of 114%.
Compound `COc1ccc(C(=O)CC(c2ccccc2)C(C#N)c2ccccc2)cc1` (stereo not given) has a growth of 71.6%.
For `CCOC(=O)c1c(C)cc(=O)oc1C`, the growth was 125%.
Compound `CCCCCCCCCCCCCCCc1ccc(N)c(OC2OC(CO)C(O)C(O)C2O)c1` (stereo not given) has a growth of 80.6%.
`CC(=O)OC(C)C(=O)NCC(C)O` (stereo not given) gave a growth of 110%.
Compound `OC1COC(OCc2ccccc2)C(O)C1O` (stereo not given) has a growth of 99%.
With `NC(=O)NCCCC(N)C(=O)O` (stereo not given) the growth was 95.4%.
`ClCCOCCOc1ccc(C2CCCCC2)cc1` was tested, and the growth was 102%.
Compound `Fc1ccc([I+]c2ccc(F)cc2)cc1` has a growth of 68.8%.
`CC(C)C(C)(C)c1ccc(O)cc1` gave a growth of 104%.
`O=C(Cc1ccccc1)c1ccc(O)c(Cl)c1` was tested, and the growth was 64.9%.
`CC1CCC2(OC1)OC1CC3C4CC=C5CC(O)CCC5(C)C4CCC3(C)C1C2C` (stereo not given) showed a growth of 122%.

What follows are compounds tested on EKVX NSCLC in the same assay as above. Details: 10 µM.
`O=[N+]([O-])c1cccc(SSc2cccc([N+](=O)[O-])c2)c1` was tested, and the growth was 106%.
`CCc1cc(C)cc(O)c1` was tested, and the growth was 101%.
Compound `COc1ccc(Nc2ccc3ccccc3c2)cc1` has a growth of 92.8%.
Compound `Nc1ncnc2c1ncn2C1OC(COP(=O)(O)O)C(O)C1O` (stereo not given) has a growth of 113%.
Compound `Cc1cc2ccccc2cn1` has a growth of 93%.
Work on `Cc1cc(-c2cc(C)c(O)c(C)c2)cc(C)c1O` yielded a growth of 68.2%.
`Cl` was tested, and the growth was 100%.
`O=c1[nH]cnc2c1ncn2C1OC(CO)C(O)C1O` (stereo not given) was tested, and the growth was 123% and 107% and 93.1%.
`COc1cc(C(O)C2C(=O)OCC2C2(c3ccc4c(c3)OCO4)SCCCS2)cc(OC)c1OC` (stereo not given) gave a growth of 88.7%.
In the case of `CC(=O)NCC(=O)c1ccc([N+](=O)[O-])cc1`, the growth is reported as 102%.
With `CC(C)NCC(O)c1ccc(O)c(O)c1` (stereo not given) the growth was 104% and 85% and 91.2%.
`CN1CNC(=O)NC1` gave a growth of 97.3%.
In the case of `Cc1ccc(S(=O)(=O)c2ccccc2)cc1`, the growth is reported as 76.7%.
With `O=C(O)/C=C\C(=O)Nc1cccc2ccccc12` the growth was 65.1% and 112%.
With `c1ccc(-c2nc3ccccc3s2)cc1` the growth was 85.5%.
For `COc1ccc(C(=O)CC(c2ccccc2)C(C#N)c2ccccc2)cc1` (stereo not given), the growth was 84.9%.
With `CCCCCCCCCCCCCCCc1ccc(N)c(OC2OC(CO)C(O)C(O)C2O)c1` (stereo not given) the growth was 81.6%.
Compound `CC(C)C(C)(C)c1ccc(O)cc1` has a growth of 107%.
`Cn1cnc([N+](=O)[O-])c1Sc1ncn[nH]1` showed a growth of 101%.
`O=C(Cc1ccccc1)c1ccc(O)c(Cl)c1` gave a growth of 66.1%.
For `CC1CCC2(OC1)OC1CC3C4CC=C5CC(O)CCC5(C)C4CCC3(C)C1C2C` (stereo not given), the growth was 96.6%.

Each compound was assayed on SN12C renal in the same assay as above. Details: 10 µM unless noted.
`OCCN1CCCCCCC1` gave a growth of 93.7%.
Compound `O=[N+]([O-])c1cccc(SSc2cccc([N+](=O)[O-])c2)c1` has a growth of 93.7%.
`CCc1cc(C)cc(O)c1` was tested, and the growth was 105%.
For `COc1ccc(Nc2ccc3ccccc3c2)cc1`, the growth was 76.9%.
`O=C(CO)C(O)C(O)C(O)C(O)CO` (stereo not given) was tested, and the growth was 99.8% and 97.3%.
In the case of `Nc1ncnc2c1ncn2C1OC(COP(=O)(O)O)C(O)C1O` (stereo not given), the growth is reported as 99.9%.
`c1ccc(CNCCNCc2ccccc2)cc1` showed a growth of 105%.
In the case of `Cc1cc2ccccc2cn1`, the growth is reported as 94% and 104%.
`CCCCCCCCCCNC(=O)CI` was tested, and the growth was 33.9%.
`O=C1OC(c2ccccc2)=N/C1=C\c1ccccc1` showed a growth of 102%.
For `Cc1cc(-c2cc(C)c(O)c(C)c2)cc(C)c1O`, the growth was 90.5%.
With `O=C(O)CCCl` the growth was 107%.
Compound `O=c1n(CC2CO2)c(=O)n(CC2CO2)c(=O)n1CC1CO1` (stereo not given) has a growth of 46.7%.
Work on `Cl` yielded a growth of 104%.
In the case of `O=c1[nH]cnc2c1ncn2C1OC(CO)C(O)C1O` (stereo not given), the growth is reported as 99.8% and 121% and 96.1%.
For `COc1cc(C(O)C2C(=O)OCC2C2(c3ccc4c(c3)OCO4)SCCCS2)cc(OC)c1OC` (stereo not given), the growth was 101%.
Work on `CC(=O)NCC(=O)c1ccc([N+](=O)[O-])cc1` yielded a growth of 105%.
With `CC(C)NCC(O)c1ccc(O)c(O)c1` (stereo not given) the growth was 76.5% and 91.4% and 92.8%.
With `CN1CNC(=O)NC1` the growth was 105% and 102%.
`Cc1ccc(S(=O)(=O)c2ccccc2)cc1` gave a growth of 50.4%.
In the case of `O=C(O)/C=C\C(=O)Nc1cccc2ccccc12`, the growth is reported as 97.6% and 92.3%.
For `N#CC(C#N)N=Nc1cc(Cl)ccc1Cl`, the growth was 103%.
In the case of `Brc1ccc(SSc2ccc(Br)cc2)cc1`, the growth is reported as 63.8%.
In the case of `c1ccc(-c2nc3ccccc3s2)cc1`, the growth is reported as 88.7%.
`COc1ccc(N/C=C/C2=[N+](C)c3ccccc3C2(C)C)c(OC)c1` gave a growth of 96.6%.
Compound `COc1ccc(C(=O)CC(c2ccccc2)C(C#N)c2ccccc2)cc1` (stereo not given) has a growth of 86.8%.
`CCOC(=O)c1c(C)cc(=O)oc1C` gave a growth of 98.6%.
`CCCCCCCCCCCCCCCc1ccc(N)c(OC2OC(CO)C(O)C(O)C2O)c1` (stereo not given) was tested, and the growth was 87.6%.
`CC(=O)OC(C)C(=O)NCC(C)O` (stereo not given) showed a growth of 106%.
With `OC1COC(OCc2ccccc2)C(O)C1O` (stereo not given) the growth was 99.4%.
`NC(=O)NCCCC(N)C(=O)O` (stereo not given) gave a growth of 104%.
`ClCCOCCOc1ccc(C2CCCCC2)cc1` was tested, and the growth was 96.3%.
Work on `Fc1ccc([I+]c2ccc(F)cc2)cc1` yielded a growth of 92.9%.
`CC(C)C(C)(C)c1ccc(O)cc1` gave a growth of 102%.
In the case of `Cn1cnc([N+](=O)[O-])c1Sc1ncn[nH]1`, the growth is reported as 101%.
In the case of `O=C(Cc1ccccc1)c1ccc(O)c(Cl)c1`, the growth is reported as 31.1%.
`CC1CCC2(OC1)OC1CC3C4CC=C5CC(O)CCC5(C)C4CCC3(C)C1C2C` (stereo not given) was tested, and the growth was 100%.
